Consider 40 compounds from PubChem BioAssay.

Structures are written as SMILES. Values without a mark were called inactive. The source made the active and inactive calls.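 The calls were made as follows: active = inhibition above 50%; inactive = the rest.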

As a reminder, the inhibition is the drop in the measured response relative to a control, in per cent.

This test in a line: human hepatoma cell viability loss – ATP luminescence, cytotoxicity control for P. falciparum antimalarial project, primary screen (AID 2303).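 Also: 0% = DMSO wells and 100% = digitonin-killed cells.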 The note with it: HepG2 viability, 24-48 h, at 10 µM, active compounds read high.
In the case of `COc1cc(OC)cc(C(=O)Nc2ccc(Nc3nc(C)cc(N(C)C)n3)cc2)c1`, the inhibition is 11%. `Cc1ccc(C=C2SC(=Nc3ccccc3)NC2=O)c(C)c1`: the inhibition is 1%.

Turning to `CC(C)(C)c1nn(-c2ccccc2)c2[nH]c(=O)c(CNCc3ccc4c(c3)OCO4)cc12`, the inhibition was 1%. For the compound `Cc1[nH]nc2cc(Nc3nccc(Nc4ccc(Oc5ccccc5)cc4)n3)ccc12`, the inhibition is 8%. For the compound `Cc1cc(Nc2ccc(OCc3ccccc3Cl)cc2)c2cc(Cl)ccc2n1`, the inhibition was 33%. Turning to `O=C(NCCc1cccc(F)c1)c1cc(Br)cc(N2CCN(c3ccncc3)CC2)c1`, the inhibition is 34%. On to `COC(=O)/C=C/c1ccc(CCC(C)NCC(O)c2cccc(Cl)c2)cc1` (stereo not given), for which the inhibition is 5%. As to `O=[N+]([O-])c1ccc(C(O)CNCCc2ccccc2)cc1OCc1ccccc1` (stereo not given), the inhibition is -6%. Take `Cc1sc2nc(CSc3ccccc3)nc(N3CCN(CC(=O)NC4CC4)CC3)c2c1C`: the inhibition was 2%.

As to `O=C(c1ccc(F)c2ccccc12)N1CCc2cc3nccc(N4CCN5CCC[C@H]5C4)c3cc21`, the inhibition is -8%. For the compound `Cc1[nH]c2ccccc2c1C(=O)C(C)Sc1n[nH]c(-c2ccccc2Br)n1` (stereo not given), the inhibition is -7%. Consider `CN(C)CCCOc1cc(NC(=O)Nc2ccc(-c3ccncc3)c3ccccc23)ccc1I`, for which the inhibition is 46%. In the case of `CC[C@H](C)CNC(=O)c1cncc(-c2ccc(CNCC3CNCCCO3)cc2)c1` (stereo not given in full) it was -5%; in that of `Cc1cnc(C(=O)Nc2cccc(-c3cccc(-c4nc5ccc(F)cc5[nH]4)c3)c2)cn1`, 25%. Take `O=C(NCc1cc2c(cc1Cl)OCO2)c1ccc(CNC2CCN(Cc3ccccc3)CC2)cc1`: the inhibition is 11%.

As to `CCN1CCN(Cc2c(O)ccc3c(=O)c(Oc4cc(C)cc(C)c4)c(C(F)(F)F)oc23)CC1`, the inhibition is 6%. On to `O=S(=O)(c1ccc(OCc2ccc(Cl)cc2)cc1)c1cc2c(cc1OCc1ccccc1)CCN(CC1CC1)CC2`, for which the inhibition was 19%.

As for `CC(C)CC(=O)Nc1cc(=O)[nH]c2nc(-c3ccccc3)nn12`, the inhibition was -6%. `COc1ccc(-c2ccc(NC(=O)c3ccc(F)cc3)cc2)cc1CN1CCCN(C)CC1`: the inhibition is 29%. Consider `CC(C)(C)c1ccc(CNC(=O)c2ccc(-c3nc4ccc(C(C)(C)C)cc4[nH]3)cc2)cc1`, for which the inhibition is 21%. As for `COc1ccccc1C1CCN(C2CCC(NC(=O)/C=C/c3cccc(C(F)(F)F)c3)CC2)CC1` (stereo not given), the inhibition was 38%. Consider `COC(=O)c1ccc(-c2ccc(C(=O)NCC3CCN(c4nc(N)c5cc(OC)c(OC)cc5n4)CC3)cc2)cc1`, for which the inhibition was 53% (active). As to `COc1nc2c(CCN3CC[C@H](NCc4ccc5c(c4)NC(=O)CO5)[C@H](O)C3)c(Cl)cnc2cc1F`, the inhibition is 21%. With `CCCCCC1c2[nH]c3ccccc3c2CCN1C(=O)OCc1ccccc1` (stereo not given), the inhibition is 3%. `CCC[C@@H]([C@@H](CC1CCCCC1)C(=O)N[C@H](C(=O)Nc1nccs1)C(C)(C)SCCNC(=O)OCc1ccccn1)N(O)C=O`: the inhibition was 17%. With `N=c1c(C(=O)NCc2ccccc2)cc2c(=O)n3ccccc3nc2n1CCc1ccccc1`, the inhibition was 5%. Turning to `CN(CCCCCN1CCC(NC(=O)Nc2ccc(Oc3ccccc3)cc2)C1)C(=O)/C=C/c1ccc(Cl)c(Cl)c1` (stereo not given), the inhibition was 50% (active). As to `Cc1noc(C)c1-c1cccc(CNCc2ccc(-c3ccc(-c4nc5c(C)cccc5[nH]4)cc3)cc2)c1`, the inhibition was 28%. For `CCN(CC)CCN(Cc1ccc(-c2ccc(C(F)(F)F)cc2)cc1)C(=O)Cn1cc(CCCc2cccc(F)c2F)c(=O)c2ccccc21`, the inhibition is 13%. On to `COC(=O)c1c(NC(=O)c2cccc(C(F)(F)F)c2)sc2c1CCN(Cc1ccccc1)C2`, for which the inhibition was 9%. For `O=C(Nc1cccc(-c2ccc(-c3nc4ccc(C(F)(F)F)cc4[nH]3)s2)c1)c1ccncc1`, the inhibition was 79% (active). Consider `CN(C)CCCOc1ccc(CCNCc2cccc(Oc3ccc(Cl)cc3)c2)cc1`, for which the inhibition was 57% (active). Regarding `COc1cc2ccccc2cc1CNCCCCCCNCc1cc2ccccc2cc1OC`, the inhibition is 98% (active). For `COc1ccc(C(=O)CCC(=O)N(Cc2ccc(-c3ccc(CNCCc4ccc(S(C)(=O)=O)cc4)cn3)cc2)Cc2ccc3c(c2)OCO3)cc1F`, the inhibition was 13%. On to `CCN1CCCC1CN(Cc1ccc(-c2ccc(C(F)(F)F)cc2)cc1)C(=O)Cn1c(CCc2cccc(F)c2F)nc(=O)c2ccccc21` (stereo not given), for which the inhibition was 40%. `O=C(NCCCCCN1CCC(c2c[nH]c3ccccc23)CC1)c1ccc(Cl)c(Cl)c1`: the inhibition is 48%. In the case of `CCCCCCCn1c(=N)n(CC(O)c2ccc(Cl)c(Cl)c2)c2ccccc21` (stereo not given) it was 99% (active); in that of `O=C(Nc1cccc(C(F)(F)F)c1)c1cccc2[nH]c(C(F)(F)F)nc12`, 81% (active).

Consider `Cc1cccc2[nH]c(-c3ccc(-c4ccc(NC(=O)c5cncn5C)cc4)s3)nc12`, for which the inhibition was 49%. In the case of `Nc1c(Cl)cc(C(O)CNCCCCCOCCc2ccc3ccccc3n2)cc1Cl` (stereo not given) it was 9%.
